Assay [1] can be described thus: qHTS assay to identify small molecule agonists of the vitamin D receptor (VDR) signaling pathway - cell viability counter screen (AID 743224). Note: nearly all actives have a fitted effect of over 50% in size. Note: potency is the fitted concentration of half-maximal effect. The method in brief: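 VDR-bla cells were preincubated 4 h at 37C/5% CO2, then exposed to compounds for 16 h. After the 2 h room-temperature bla FRET read, CellTiter-Glo was added to the same wells and luminescence read after 30 min.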

A short description of assay [2]: qHTS assay to identify small molecule antagonists of the vitamin D receptor (VDR) signaling pathway - cell viability counter screen (AID 743225). Note: nearly all actives have a fitted effect of over 50% in size. Note: potency is the fitted concentration of half-maximal effect. In a few lines: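 VDR-bla HEK 293T cells, 4 h pre-incubation at 37C, then compound plus 1-alpha,25-dihydroxyvitamin D3 (3 nM final) for 16 h. After the beta-lactamase FRET read, CellTiter-Glo was added to the same wells; luminescence after 30 min at room temperature.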

Assay [3] is described as follows: qHTS assay to identify small molecule agonists of the endoplasmic reticulum stress response signaling pathway (AID 1159516; active = well fitted activation curve with a large enough effect in the signal ratio in the repeat runs, not every such curve was filed as active; the % refers to the signal ratio). In a few lines:
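CellSensor ESRE-bla HeLa cells, carrying a beta-lactamase reporter driven by the ER stress response element, were plated overnight and exposed to compounds for 5 hr at 37 C. Reporter activity was read as FRET substrate fluorescence after 2 hr at room temperature.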

Assay [4] can be described thus: qHTS assay to identify small molecule agonists of the endoplasmic reticulum stress response signaling pathway - cell viability counter screen (AID 1159517; calls by dose curve; note: series mostly up to about 61 µM; nearly all actives have a fitted effect of over 50% in size). The method in brief: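 ESRE-bla HeLa cells, 1,500 per well, seeded overnight then treated with compounds for 5 hr at 37 C. After the beta-lactamase read, viability in the same wells is measured by CellTiter-Glo luminescence after 30 min at room temperature.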

The nature of assay [5]: qHTS assay to identify small molecule antagonists of the retinoid-related orphan receptor gamma (ROR-gamma) signaling pathway - cell viability counter screen (AID 1159520). Note: nearly all actives have a fitted effect of over 50% in size. Note: potency is the fitted concentration of half-maximal effect. In a few lines:
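Tet-on ROR gamma CHO cells were given compounds for 2 hr, then doxycycline hyclate at 1 uM final, and incubated 16 hr at 37 C. Viability was measured as ATP content by CellTiter-Glo luminescence.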

Assay [6] deals with Nuclear receptor ROR-gamma (Homo sapiens) (UniProt P51449). In words: qHTS assay to identify small molecule antagonists of the retinoid-related orphan receptor gamma (ROR-gamma) signaling pathway (AID 1159521; note: nearly all actives have a fitted effect of over 50% in size; note: potency is the fitted concentration of half-maximal effect). The method in brief:
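Tet-on RORγ CHO cells carrying a ROR response element–luciferase reporter were pretreated with compounds for 2 h, then induced with 1 uM (final) doxycycline hyclate for 16 h at 37 C. Antagonism was read as decreased ONE-Glo luminescence.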

A short description of assay [7]: qHTS assay to identify small molecule agonists of the AP-1 signaling pathway - cell viability counter screen (AID 1159525; calls by dose curve; note: nearly all actives have a fitted effect of over 55% in size; note: potency is the fitted concentration of half-maximal effect). The method in brief:
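AP-1-bla ME-180 cells in Opti-MEM with 0.5% dialyzed FBS, compound exposure 5 h at 37 C in 15-point titration. Viability read in the same wells as ATP content by CellTiter-Glo luminescence, normalised to tetra-n-octylammonium bromide and DMSO controls.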

The nature of assay [8]: qHTS assay to identify small molecule agonists of the AP-1 signaling pathway (AID 1159526; calls by dose curve).
Assay [9] has as its target Retinoic acid receptor RXR-alpha (Homo sapiens) (UniProt P19793). As to the kind of experiment: qHTS assay to identify small molecule agonists of the RXR signaling pathway (AID 1159527; calls by dose curve; note: nearly all actives have a fitted effect of over 35% in size). The method in brief:
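GeneBLAzer RXR-alpha-UAS-bla HEK 293T cells in medium with 2% charcoal-stripped FBS, pre-incubated 5 hr at 37 C, then exposed to compounds 16 hr. Beta-lactamase reporter read by FRET substrate, 2 hr room temperature, 460/530 nm emission.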

The nature of assay [10]: qHTS assay to identify small molecule agonists of the RXR signaling pathway - cell viability counter screen (AID 1159529). Note: nearly all actives have a fitted effect of over 50% in size. Note: potency is the fitted concentration of half-maximal effect. In a few lines: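 RXR-alpha-UAS-bla HEK 293T cells in medium with 2% charcoal-stripped FBS were preincubated 5 hr, then exposed to compounds for 16 hr at 37 C. Viability was read as CellTiter-Glo luminescence after 30 min at room temperature.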
Assay [11] in a line: qHTS assay to identify small molecule antagonists of the retinoid acid receptor (RAR) signaling pathway - cell viability counter screen (AID 1159551). Note: nearly all actives have a fitted effect of over 35% in size. Note: potency is the fitted concentration of half-maximal effect. The method in brief: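 C3RL4 cells were seeded overnight at 37 C, then treated with compounds plus 1 uM (final) retinol for 6 h at 37 C. Viability was read as ATP by CellTiter-Glo luminescence after 30 min at room temperature.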

Assay [12] in a line: qHTS assay to identify small molecule agonists of the retinoic acid receptor (RAR) signaling pathway (AID 1159553). In a few lines:
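C3RL4 cells carrying a RARE luciferase reporter were plated overnight at 37 C, then exposed to compounds in DMSO for 6 hr at 37 C and 5% CO2. Luminescence was read 30 min after luciferase reagent addition at room temperature.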

A short description of assay [13]: qHTS assay to identify small molecule antagonists of the retinoic acid receptor (RAR) signaling pathway (AID 1159552; note: nearly all actives have a fitted effect of over 50% in size; note: potency is the fitted concentration of half-maximal effect). In a few lines:
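RARE-luc C3RL4 cells; cpds + 1 uM (final) retinol, 6 hr, 37 C/5% CO2; luciferase reagent, 30 min RT, luminescence readout. Inhibitors of retinol-driven signal scored.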

The nature of assay [14]: qHTS assay to identify small molecule antagonists of the estrogen related receptor (ERR) signaling pathway - cell viability counter screen (AID 1224818).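 Note: series mostly up to about 46 µM; viability measured after 17.5 h of compound exposure.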 In a few lines:
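ERR reporter cells plated 6 h at 37 C/5% CO2, then compounds in DMSO pin-transferred and incubated 17.5 h at 37 C. Viability read as CellTiter-Fluor fluorescence after 30 min at 37 C.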

The nature of assay [15]: qHTS assay to identify small molecule agonists of the estrogen related receptor (ERR) signaling pathway (AID 1224820). In a few lines:
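ERR reporter cell line (from NTP), 2,000 cells/well, incubated 6 h before compound addition, then 18 h at 37 C. Luminescence measured 30 min after One-Glo reagent at room temperature.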

The test system of assay [16] is estrogen-related receptor alpha (ERRalpha) with PGC-1alpha coactivator, human. In words: qHTS assay to identify small molecule antagonists of the estrogen related receptor signaling pathway with the pleiotropic PPARgamma coactivator (PGC) (AID 1224821; calls by dose curve). In a few lines: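 PGC/ERR reporter cell line, plated 6 h before compound addition, then exposed 18 h at 37 °C. Luciferase activity read by luminescence 30 min after One-Glo addition; decrease indicates antagonism.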

Assay [17] can be described thus: qHTS assay to identify small molecule agonists of the estrogen related receptor signaling pathway with the pleiotropic PPARgamma coactivator (PGC) (AID 1224823). The method in brief:
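PGC/ERR reporter cells seeded 6 h, then exposed to compounds (23 nL in DMSO) for 18 h at 37 C. One-Glo luciferase luminescence read after 30 min at room temperature.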

Assay [18] in a line: qHTS assay to identify small molecule agonists of the NFkB signaling pathway - cell viability counter screen (AID 1159515; calls by dose curve; note: nearly all actives have a fitted effect of over 55% in size; note: potency is the fitted concentration of half-maximal effect). The method in brief:
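NFkB-bla ME-180 cells, 2,000/well, were plated overnight at 37 C, 5% CO2, then exposed to compounds in DMSO for 5 hr. After the bla FRET read, CellTiter-Glo was added to the same wells; luminescence was read after 30 min at room temperature.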

The structures appear in SMILES notation. Results filed as inconclusive are left out. More than one record can exist for a structure, and the calls need not agree. The source made the active and inactive calls. Unless noted, calls come from the whole dose curve; as a rule, active = well fitted curve in the direction sought with a large enough effect in the repeat runs; inconclusive = weak or mixed curves; inactive = no such curve, though single readings can be large; an effect the other way counts as inactive or inconclusive.

Chain of Retinoic acid receptor RXR-alpha (Homo sapiens) (P19793 whole entry, looked up): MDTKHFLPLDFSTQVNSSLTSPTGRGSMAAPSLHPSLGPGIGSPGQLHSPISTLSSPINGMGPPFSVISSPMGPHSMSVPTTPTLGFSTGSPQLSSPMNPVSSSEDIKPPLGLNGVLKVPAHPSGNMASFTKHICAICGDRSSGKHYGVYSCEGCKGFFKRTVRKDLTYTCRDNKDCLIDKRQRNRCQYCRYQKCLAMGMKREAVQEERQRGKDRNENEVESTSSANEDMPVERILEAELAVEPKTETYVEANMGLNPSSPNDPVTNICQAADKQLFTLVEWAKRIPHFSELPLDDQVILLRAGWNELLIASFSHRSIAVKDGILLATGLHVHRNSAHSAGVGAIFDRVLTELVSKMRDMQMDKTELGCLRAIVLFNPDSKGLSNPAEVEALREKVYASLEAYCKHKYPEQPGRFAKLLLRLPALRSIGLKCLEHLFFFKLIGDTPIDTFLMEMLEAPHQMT

For `NC(=O)CC[C@@H]1NC(=O)[C@H](Cc2ccccc2)NC(=O)[C@H](Cc2ccc(O)cc2)NC(=O)CCSSC[C@@H](C(=O)N2CCC[C@H]2C(=O)N[C@@H](CCCN=C(N)N)C(=O)NCC(N)=O)NC(=O)[C@H](CC(N)=O)NC1=O`, the Potency entry in assay [1], in assay [2], in [4], in assay [5], in assay [6] and in [7] was “inactive” each time. The Potency entry in assay [8], in [9], in assay [10], in assay [11] and in assay [12] was “inactive” each time. Further, the result in [3] was inactive.

In the case of `CCCC1O[C@@H]2C[C@H]3[C@@H]4CCC5=CC(=O)C=C[C@]5(C)[C@H]4[C@@H](O)C[C@]3(C)[C@]2(C(=O)CO)O1` (some centres not stated), the Potency result in [1], in [2], in [4], in assay [5], in assay [7] and in assay [10] was “inactive” throughout. The Potency entry in [11], in [12], in assay [14] and in assay [16] was “inactive” throughout. Moreover, the molecule was called inactive in assay [3], in [15] and in assay [17]. The Potency in assay [6] and in assay [13] was 48.6 µM (active) throughout.

Take `CC(=O)OCC(C)OC(C)=O` (configuration not stated): the Potency entry in assay [1], in assay [2], in assay [4], in [5], in assay [6] and in assay [7] was “inactive” each time. Besides, the Potency entry in assay [8], in assay [9], in assay [10], in assay [11] and in assay [13] was “inactive” each time. Further, the molecule was called inactive in assay [3].

`CC[C@H]1O[C@]2(CC[C@@H]1C)C[C@@H]1C[C@@H](C/C=C(\C)C[C@@H](C)/C=C/C=C3\CO[C@@H]4[C@H](O)C(C)=C[C@@H](C(=O)O1)[C@]34O)O2`: the Potency in assay [1] was 17.2 µM (active); in assay [2], 21.7 µM (active); in assay [18] it was 24.3 µM (active); in [7] it was 21.7 µM (active); in assay [10], 19.3 µM (active); in [11] it was 68 µM (active). The Potency in assay [13] is 42.9 µM (active).

Regarding `O=C(NOCC1CC1)c1ccc(F)c(F)c1Nc1ccc(I)cc1Cl`, the Potency result in [2], in assay [18], in [11] and in assay [13] was “inactive” each time. Moreover, the Potency in assay [6] was 9.44 µM (active).

On to `CNC(=O)c1ccccc1`, for which the Potency result in assay [1], in assay [2], in assay [4], in assay [5], in assay [6] and in [7] was “inactive” throughout. For the same molecule, the Potency entry in assay [8], in [9], in assay [10] and in assay [11] was “inactive” in each case. The result in assay [3] was inactive.

For the molecule `COC(=O)C1=C(C)NC(C)=C(C(=O)OCC(C)C)C1c1ccccc1[N+](=O)[O-]` (configuration not stated), the Potency in assay [1] is 27.5 µM (active); in assay [5], 43.3 µM (active) and inactive; in assay [10], 49 µM (active) and inactive; in assay [13], 48.6 µM (active). Also, the Potency entry in [2], in [4], in assay [8], in [11] and in assay [12] was “inactive” in each case. In assay [3], the molecule was classed as inactive.

As to `O=C(c1ccc(O)cc1O)c1ccc(O)cc1O`, the Potency entry in assay [1], in assay [2], in assay [4], in [5], in [6] and in assay [7] was “inactive” each time. In addition, the Potency result in assay [8], in assay [9], in [10], in [11] and in assay [13] was “inactive” each time. Further, in assay [3], the outcome was inactive.

Regarding `O=C(O)c1ccc(Cl)c(Cl)c1`, the Potency result in [1], in assay [2], in [4], in assay [5], in [6] and in assay [7] was “inactive” each time. For the same molecule, the Potency entry in assay [8], in assay [9], in assay [10], in assay [11], in assay [13] and in assay [12] was “inactive” each time. Also, the outcome in assay [3] was inactive.

Values taken from PubChem BioAssay (Tox21).
